The test system of test [1] is TRPC4 beta (transient receptor potential cation channel C4), mouse. Nature of the test: TRPC4 cation channel opening, retest – cell-based, Fluo4 calcium, HEK293 TRPC4beta/mu-opioid, duplicates, 10 µM, confirmation (AID 2426;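 active = fluorescence ratio normalized to control raised more than 50% in primary screen plus both repeat runs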). As to conditions: Fluo4 calcium fluorescence, at 10 µM; hits give high values.
For test [2], the system named is transient receptor potential cation channel C4 beta (TRPC4), mouse. The test is described as follows: TRPC4 cation channel opening, second retest – cell-based, second round, Fluo4, HEK293 TRPC4beta/mu-opioid, 1 µM, confirmation (AID 2461;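 active = primary screen active and over 50% activation in each of two duplicate runs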). The settings on record: Fluo4 calcium fluorescence, at 1 µM; hits give high values.
In test [3] the test system is TRPC4 (transient receptor potential cation channel C4 beta), mouse. Nature of the test: potentiation of DAMGO EC20 TRPC4 response – cell-based, second round, Fluo-4, HEK293 TRPC4beta/mu-opioid, 1 µM, confirmation (AID 2554;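 active = primary screen hit whose fluorescence ratio, in both repeats, exceeds the weak agonist control mean by 3 SD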). As to conditions: DAMGO EC20, Fluo-4 calcium flux, at 1 µM; hits give high values. On the technique in general: A change in cytosolic calcium serves as a functional read-out for many receptors and channels.

Test [4] has as its system TRPC4 beta (transient receptor potential cation channel C4), mouse. Nature of the test: potentiation of DAMGO EC20 TRPC4 response – cell-based, Fluo-4, HEK293 TRPC4beta/mu-opioid, confirmation (AID 2555;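 active = primary screen hit whose calcium fluorescence ratio, in both repeats, exceeds the weak agonist control mean by 3 SD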). The settings on record: DAMGO EC20, Fluo-4 calcium flux, at 10 µM; hits give high values.
The target in test [5] is Short transient receptor potential channel 4 (Mus musculus) (UniProt Q9QUQ5). Nature of the test: blockers of DAMGO-evoked TRPC4 calcium flux – cell-based, Fluo4, HEK293 TRPC4beta/mu-opioid, confirmation (AID 2636;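 active = calcium signal cut by more than 3 SD below the full-agonist control yet still positive, in both repeats and the earlier primary screen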). As to conditions: at 10 µM; hits give high values.
The target is the same in test [6]. The test is described as follows: blockers of DAMGO-evoked TRPC4 calcium flux – cell-based, second round, Fluo4, HEK293 TRPC4beta/mu-opioid, 1 µM, confirmation (AID 2637;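 active = calcium signal ratio cut to more than 3 SD under the fully stimulated control mean yet still positive, in both repeats and the primary screen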). The settings on record: at 1 µM; hits give high values.
For test [7] the target is unchanged. Nature of the test: calcium entry via TRPC4 opening agents – cell-based, HEK293 TRPC4/mu-opioid, Fluo-4 calcium, dose response (AID 434937;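 active = primary screen activator hit with a dose response curve and TRPC4 channel activation at any tested dose; inactive = no activation, no dose response, or not a primary hit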).
For test [8] the target is unchanged. Nature of the test: potentiation of DAMGO-evoked TRPC4 calcium signal – cell-based, HEK293 TRPC4/mu-opioid, Fluo-4 calcium, EC20 DAMGO, dose response (AID 434941;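 active = earlier screen potentiator hit that boosts the TRPC4 ion channel at some dose, with a dose response; inactive = no potentiation, no dose response, or not a prior hit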;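 also: calcium entry triggered by an EC20 dose of DAMGO at the co-expressed mu-opioid receptor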).
For test [9] the target is unchanged. Nature of the test: block of DAMGO-driven TRPC4 calcium entry – cell-based, HEK293 TRPC4/mu-opioid, Fluo-4 calcium, dose response (AID 434942;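 active = primary screen inhibitor hit that blocks the TRPC4 channel at some tested dose, yielding a dose curve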).
The target in test [10] is Short transient receptor potential channel 6 (Mus musculus) (UniProt Q61143). Nature of the test: TRPC6 blockade by TRPC4 inhibitor hits – cell-based, HEK293, membrane potential dye, duplicate, selectivity assay for TRPC4 inhibitor project, confirmation (AID 434948;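 active = active in primary screen and both duplicates, each dropping signal beyond three positive-control SD with fluorescence still positive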). The settings on record: HEK293 TRPC6, membrane potential dye fluorescence, at 10 µM; inhibition: hits give high values, stimulated with maximal-effect acetylcholine unless noted; outcome: stimulated with maximal-effect acetylcholine unless noted.

For test [11] the target is unchanged. The test is described as follows: TRPC6 opening by TRPC4 activator hits – cell-based, HEK293, membrane potential dye, duplicate, selectivity assay for TRPC4 activator project, confirmation (AID 434950;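 active = membrane potential signal rise above negative control mean plus 3 SD in both duplicates, also active in the earlier TRPC4 screen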). As to conditions: HEK293 TRPC6, membrane potential fluorescence, at 10 µM; activation: hits give high values; outcome: activation.
Test [12] has the same target. The test is described as follows: positive modulators of mouse TRPC6 channel – HEK293 cells, membrane potential dye, duplicate, selectivity assay for TRPC4 potentiator project, confirmation (AID 434952;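 active = compound raising the membrane signal above positive-control mean plus 3 SD in both repeats, and a primary screen hit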). The settings on record: HEK293 TRPC6, membrane potential dye fluorescence, at 10 µM; maximal acetylcholine added after compound unless noted.
Test [13] addresses Short transient receptor potential channel 4 (Mus musculus) (UniProt Q9QUQ5). The test is described as follows: calcium flux activators in TRPC4/5HT1a cells, counter-screen for TRPC4 activator project, cell-based, second counter screen, HEK293 TRPC4/5HT1a, Fluo-4 (AID 434977;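 active = calcium signal rise above buffer-control mean plus 5 SD in both duplicates, and also a hit in the primary screen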). The settings on record: Fluo-4 calcium flux, at 10 µM; hits give high values.
Test [14] is described as follows: serotonin-gated TRPC4 signal block – cell-based, second counter screen, HEK293 TRPC4/5HT1a, Fluo-4, counter-screen for TRPC4 inhibitor project, confirmation (AID 434978;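 active = primary screen active whose calcium signal fell more than 3 SD beyond the full-serotonin control mean in both duplicate plates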;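 also: serotonin given first at submaximal then at maximal dose after compound preincubation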). As to conditions: Fluo-4 calcium flux, at 10 µM; inhibition: hits give high values, serotonin added to trigger calcium flux unless noted; outcome: serotonin added to trigger calcium flux unless noted.

For test [15], the system named is TRPC4 (mouse), co-expressed with 5HT1a in HEK293. The test is described as follows: enhancement of serotonin-evoked TRPC4 response – cell-based, second counter screen, HEK293 TRPC4/5HT1a, Fluo-4, counter-screen for TRPC4 potentiator project, confirmation (AID 434979). As to conditions: Fluo-4 calcium flux, at 10 µM; outcome: serotonin added at its EC20 dose unless noted; potentiation: hits give high values, serotonin added at its EC20 dose unless noted. (In general: A counterscreen serves to expose hits that act by an unwanted route or on another target.)

A short description of test [16]: nonspecific calcium rise without TRPC4 – cell-based, HEK293 mu-opioid receptor line, counter-screen for TRPC4 activator project, confirmation (AID 449723;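 active = hit in primary screen, with calcium signal over 5 SD above buffer well mean in both duplicates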;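 also: counter screen cells carry the mu-opioid receptor alone and lack TRPC4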). As to conditions: HEK293 mu-opioid cells, Fluo-4 calcium fluorescence, at 10 µM; hits give high values.
A short description of test [17]: nonspecific potentiation of DAMGO calcium response – cell-based, HEK293 mu-opioid receptor line, counter-screen for TRPC4 allosteric potentiator project, confirmation (AID 449724;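 active = calcium signal rise more than 3 SD above the low-dose agonist control mean, in both duplicate plates and the primary screen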;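 also: HEK293 cells carrying mu-opioid receptor only with no TRPC4 channel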). As to conditions: HEK293 mu-opioid receptor cells, Fluo-4 calcium flux, at 10 µM; compound added before EC20 DAMGO stimulus unless noted.
Test [18] has as its target Inward rectifier potassium channel 2 (Mus musculus) (UniProt P35561). The test is described as follows: inhibition of Kir2.1 inward rectifier potassium flux – cell-based, FluxOR thallium flux, duplicate, confirmation (AID 2032;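 active = Primary-screen hit whose thallium flux fell at least 3 control SD below untreated wells in both duplicates, with normal baseline fluorescence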). As to conditions: Kir2.1-expressing cells, FluxOR thallium flux fluorescence, at 10 µM; hits give low values.
Test [19] is described as follows: parental HEK293 cell activity, no Kir2.1 – FluxOR thallium flux, duplicate, single concentration, counter-screen for Kir2.1 inhibitor project, confirmation (AID 2105;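 active = dye signal at least 3 control SD above or below untreated wells in both duplicates, raw fluorescence within 3, either direction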;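 as to FluxOR signal as % of negative control (100 = no effect): percent is based on the flux ratio of peak minus minimum fluorescence over baseline F0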). As to conditions: parental HEK293 cells, FluxOR thallium flux fluorescence, at 10 µM; 0% = unstimulated blank wells.

For some of these results: Results with a measured potency or affinity are listed apart. The list shows a part of the results. Active and inactive are the calls of the source.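 The calls were made as follows, unless noted: active = signal rise over 3 SD above mean of control wells given weak agonist, in both repeats and first screen; inactive = the rest.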

The results in this text go back to PubChem BioAssay.

Sequence of Short transient receptor potential channel 4 (Mus musculus) (Q9QUQ5 whole entry, looked up): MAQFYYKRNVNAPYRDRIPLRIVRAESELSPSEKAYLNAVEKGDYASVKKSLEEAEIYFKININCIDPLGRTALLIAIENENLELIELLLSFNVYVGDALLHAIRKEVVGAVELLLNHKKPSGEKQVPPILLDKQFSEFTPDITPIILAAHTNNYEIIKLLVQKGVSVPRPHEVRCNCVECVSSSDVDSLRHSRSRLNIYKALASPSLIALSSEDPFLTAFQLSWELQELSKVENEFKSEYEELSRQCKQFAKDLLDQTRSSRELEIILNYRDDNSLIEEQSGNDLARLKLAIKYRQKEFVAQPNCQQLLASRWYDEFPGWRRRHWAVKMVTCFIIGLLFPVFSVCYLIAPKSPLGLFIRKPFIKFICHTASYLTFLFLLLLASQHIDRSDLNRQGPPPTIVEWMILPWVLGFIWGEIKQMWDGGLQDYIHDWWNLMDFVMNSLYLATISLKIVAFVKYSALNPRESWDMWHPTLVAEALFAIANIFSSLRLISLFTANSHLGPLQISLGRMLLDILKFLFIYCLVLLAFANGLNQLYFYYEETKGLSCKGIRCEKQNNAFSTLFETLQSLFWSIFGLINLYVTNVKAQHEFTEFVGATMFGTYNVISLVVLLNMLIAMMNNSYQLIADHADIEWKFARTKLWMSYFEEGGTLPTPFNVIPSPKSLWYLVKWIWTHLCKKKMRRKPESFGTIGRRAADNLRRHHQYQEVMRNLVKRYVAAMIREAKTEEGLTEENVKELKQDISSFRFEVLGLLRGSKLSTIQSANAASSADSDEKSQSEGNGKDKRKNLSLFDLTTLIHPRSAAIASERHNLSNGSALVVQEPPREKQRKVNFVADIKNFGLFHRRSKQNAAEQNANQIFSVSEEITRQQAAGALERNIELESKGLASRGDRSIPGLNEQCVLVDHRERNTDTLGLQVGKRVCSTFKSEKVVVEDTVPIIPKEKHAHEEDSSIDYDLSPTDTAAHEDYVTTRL
Sequence of Short transient receptor potential channel 6 (Mus musculus) (Q61143 whole entry, looked up): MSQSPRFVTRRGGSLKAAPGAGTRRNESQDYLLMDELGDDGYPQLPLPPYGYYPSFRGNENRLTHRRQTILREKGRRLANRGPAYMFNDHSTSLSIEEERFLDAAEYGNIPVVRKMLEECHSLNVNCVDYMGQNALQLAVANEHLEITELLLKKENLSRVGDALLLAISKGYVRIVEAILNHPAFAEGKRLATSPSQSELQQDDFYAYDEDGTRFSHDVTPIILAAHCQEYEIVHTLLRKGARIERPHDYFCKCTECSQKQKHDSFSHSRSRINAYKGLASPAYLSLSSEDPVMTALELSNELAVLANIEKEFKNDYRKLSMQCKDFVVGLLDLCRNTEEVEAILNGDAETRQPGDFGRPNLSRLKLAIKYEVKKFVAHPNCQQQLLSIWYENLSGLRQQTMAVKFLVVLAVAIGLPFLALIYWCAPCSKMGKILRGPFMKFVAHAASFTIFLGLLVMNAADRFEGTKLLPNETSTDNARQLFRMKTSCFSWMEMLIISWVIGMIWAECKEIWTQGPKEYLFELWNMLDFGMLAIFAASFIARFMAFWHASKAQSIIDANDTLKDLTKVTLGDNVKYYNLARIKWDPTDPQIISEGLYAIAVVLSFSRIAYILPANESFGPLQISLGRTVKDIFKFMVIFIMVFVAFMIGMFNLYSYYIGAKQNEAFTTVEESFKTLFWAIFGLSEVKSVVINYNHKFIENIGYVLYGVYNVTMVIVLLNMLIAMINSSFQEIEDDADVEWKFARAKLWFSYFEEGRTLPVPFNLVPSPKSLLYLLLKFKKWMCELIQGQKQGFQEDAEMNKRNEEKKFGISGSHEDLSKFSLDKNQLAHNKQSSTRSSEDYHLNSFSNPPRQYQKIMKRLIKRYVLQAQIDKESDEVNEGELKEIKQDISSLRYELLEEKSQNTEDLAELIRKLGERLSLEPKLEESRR
Sequence of Inward rectifier potassium channel 2 (Mus musculus) (P35561 whole entry, looked up): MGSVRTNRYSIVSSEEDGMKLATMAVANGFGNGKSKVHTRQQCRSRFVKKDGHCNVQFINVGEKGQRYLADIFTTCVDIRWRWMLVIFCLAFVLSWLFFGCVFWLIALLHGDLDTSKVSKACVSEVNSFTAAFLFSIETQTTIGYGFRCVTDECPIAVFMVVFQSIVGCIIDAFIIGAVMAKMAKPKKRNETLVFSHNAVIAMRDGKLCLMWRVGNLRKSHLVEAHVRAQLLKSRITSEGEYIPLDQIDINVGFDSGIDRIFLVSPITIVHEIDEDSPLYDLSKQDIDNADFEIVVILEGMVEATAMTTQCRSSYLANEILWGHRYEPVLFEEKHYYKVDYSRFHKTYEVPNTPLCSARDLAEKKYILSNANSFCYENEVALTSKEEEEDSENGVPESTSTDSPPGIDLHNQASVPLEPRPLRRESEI

Consider `CN1CCN(c2cccc3c2C(=O)c2ccccc2C3=O)CC1`, for which the result in test [1], in test [2], in [5], in test [6], in [7] and in test [8] was inactive. Moreover, the outcome in [9], in test [10], in test [11], in test [12], in test [13] and in test [14] was inactive. The outcome in test [15], in [16] and in test [17] was inactive. The potentiation in test [3] was 16% (active); in test [4] it was 8% (active).

Regarding `COc1cc(-n2c(=S)[nH]c3ccc(C)cc3c2=O)c(Cl)cc1Cl`, the compound was called inactive in [18] and in test [19].

Turning to `CN1CCN(Cc2cc(=O)n3ccsc3n2)CC1`, the result in test [1], in [2], in [3], in test [4], in test [5] and in [6] was inactive. The outcome in [7], in test [8], in [9], in test [10], in test [11] and in test [12] was inactive. The result in test [13], in [14], in test [16] and in test [17] was inactive. Also, in test [15], the potentiation was 20% (active).

Take `c1ccc2nc(OCCN3CC3)ccc2c1`: the outcome in test [1], in test [2], in [3], in test [5], in [6] and in [7] was inactive. The result in test [8], in test [9], in test [10], in [11], in test [12] and in [13] was inactive. Also, the result in test [14], in [16] and in test [17] was inactive. The potentiation is 17% (active) in test [4] and 16.5% (active) in test [15].

Take `COC(=O)C(O)(c1ccc(NC(=S)NC(=O)c2ccc(Cl)cc2Cl)c(C)c1)C(F)(F)F` (centres undefined): the result in [1], in test [2], in [3], in [5], in test [6] and in [7] was inactive. In addition, the outcome in test [8], in test [9], in test [10], in [11], in test [12] and in [13] was inactive. For the same compound, the outcome in test [14], in test [16] and in [17] was inactive. The figures for the potentiation in test [4] and in [15] were 18% (active) and 24.2% (active), respectively.

`CNCC(O)c1cc(F)c(OCc2ccccc2)c(OCc2ccccc2)c1F` (centres undefined): the Tl flux remaining, % of negative control (hits give low values) in test [18] is 34.5% (active). Also, the FluxOR signal as % of negative control (100 = no effect) in test [19] was 74% (active).

Regarding `c1ccc(C2NCc3ccccc3-n3cccc32)cc1` (centres undefined), the Tl flux remaining, % of negative control (hits give low values) in [18] is 52% (active). In addition, the outcome in test [19] was inactive.

Consider `Clc1ccc(OCC#CCN2CCCC2)cc1`, for which the result in test [1], in [2], in test [4], in [5], in test [6] and in [7] was inactive. The result in [8], in test [9], in test [10], in test [11], in test [12] and in test [13] was inactive. Also, the outcome in test [14], in test [16] and in test [17] was inactive. Further, the potentiation is 30% (active) in test [3] and 26% (active) in test [15].

With `CC(Cc1ccccc1Sc1ccccc1)N(C)C` (centres undefined), the outcome in test [1], in [2], in test [3], in test [4], in test [5] and in test [6] was inactive. The result in test [7], in test [8], in [9], in [10], in test [11] and in [12] was inactive. Besides, the outcome in [13], in [14], in test [15], in test [16] and in [17] was inactive.

On to `CCN1CCN(c2cc(N3CCCC3)c([N+](=O)[O-])cc2F)CC1`, for which the result in [1], in test [2], in test [5], in test [6], in [7] and in [8] was inactive. In addition, the outcome in test [9], in test [10], in test [11], in test [12], in test [13] and in [14] was inactive. Further, the outcome in test [16] and in [17] was inactive. For the same compound, the potentiation in test [3] is 31% (active); in test [4], 11% (active); in test [15] it was 17.9% (active).

As to `Cc1cc(OC(C)C(=O)NCc2ccncc2)c2c3c(c(=O)oc2c1)CCCC3` (centres undefined), the outcome in [1], in test [2], in test [3], in test [4], in test [5] and in [6] was inactive. Also, the outcome in test [7], in test [8], in test [9], in test [10], in test [11] and in test [12] was inactive. The result in test [13], in test [14], in test [15], in test [16] and in test [17] was inactive.

Turning to `CN(C)CCn1cnc2ccccc21`, the outcome in test [1], in test [2], in test [3], in [4], in test [5] and in test [6] was inactive. In addition, the result in [7], in [8], in [9], in test [10], in test [11] and in test [12] was inactive. Further, the outcome in test [13], in test [14], in test [16] and in test [17] was inactive. Also, the potentiation in test [15] is 19.9% (active).

On to `CCN(CC)P(=O)(/C=C(\Cl)c1ccccc1)/C=C(\Cl)c1ccccc1`, for which the result in test [1], in test [2], in test [4], in test [5], in [6] and in test [7] was inactive. Besides, the result in [8], in [9], in test [10], in [11], in test [12] and in [13] was inactive. Further, the outcome in test [14], in test [15], in [16] and in test [17] was inactive. In addition, the potentiation in test [3] was 7% (active).

Consider `CCNCCNc1ccc([N+](=O)[O-])c2cccnc12`, for which the outcome in test [1], in test [2], in [4], in test [5], in test [6] and in test [7] was inactive. Besides, the outcome in test [8], in test [9], in test [10], in test [11], in [12] and in test [13] was inactive. The result in test [14], in [15], in test [16] and in test [17] was inactive. Also, in [3], the potentiation is 11% (active).

As to `COc1ccc(C(=O)C2CN(C)CC2c2ccc(Cl)cc2)cc1` (centres undefined), the outcome in test [1], in test [2], in [3], in test [4], in test [5] and in test [6] was inactive. In addition, the outcome in test [7], in test [8], in test [9], in test [10], in [11] and in [12] was inactive. Also, the outcome in test [13], in test [14], in [15], in [16] and in test [17] was inactive.

With `Fc1ccc(N2CCN(Cc3ccc4c(c3)OCO4)CC2)cc1`, the Tl flux remaining, % of negative control (hits give low values) in test [18] is 36.5% (active). Besides, the outcome in test [19] was inactive.

Regarding `Cc1c(P(=S)(c2ccccc2)c2ccccc2)[n+]2ccccc2n1C`, the result in [1], in test [2], in [3], in test [4], in test [5] and in test [6] was inactive. Moreover, the outcome in test [7], in [8], in test [9], in test [10], in test [11] and in test [12] was inactive. Also, the outcome in [13], in test [14], in test [15], in test [16] and in test [17] was inactive.
